Experimental data as given in PubChem BioAssay AID686978 (National Center for Advancing Translational Sciences (NCATS), 2013).
Hit rate of the full screen: of about 420,000 compounds, about 64,000 (15%) were called active. About 27% were inconclusive and are not listed. The call rests on the fitted dose curve; in most records, active means well fitted inhibition curve with a large enough effect; inconclusive means small, poorly fitted or top-dose-only effect; inactive means flat fitted curve, though single readings scatter. The list is a sample of the results.

assay: qHTS for Inhibitors of human tyrosyl-DNA phosphodiesterase 1 (TDP1): qHTS in cells in absence of CPT; conditions: DT40 Tdp1-/- hTDP1 cells, no CPT, ATP luminescence, 48 h; activity change, negative = growth inhibition: at 46.2 µM (top of the series); further: nearly all actives have a fitted effect of over 55% in size
Procedure, shortened: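 Chicken DT40 Tdp1-/- cells complemented with human TDP1, screened without camptothecin (DMSO vehicle only), 400 cells/well. Compounds pin-transferred, cells incubated at 37 °C for at least 48 hr. Growth read as ATP-dependent luminescence (CellTiter-Glo, 30 min at RT).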
On the % scale 0 is the no-effect control and ±100 the full control effect; potency means the concentration at half of the fitted maximal effect.

Row | Compound | activity change, negative = growth inhibition | Potency
1 | COc1ccc(C)cc1-n1c(-c2ccc(C)cc2)cc2c1CC(C)(C)CC2=O |  | 8.2 µM (active)
2 | CCC(=O)N1CCc2cc(S(=O)(=O)CCC(=O)N3CCN(c4ccccc4F)CC3)ccc21 | -0.867% (inactive) | 
3 | Cc1ccc(C(=O)N/C(=C/c2cccs2)C(=O)NCC2CCCO2)cc1 (centres undefined) | -6.29% (inactive) | 
4 | COc1ccc(/C=C/C(=O)c2cc(Br)ccc(=O)c2O)cc1 |  | 20.6 µM (active)
5 | CC(=O)/C(=N\Nc1ccc(Cl)cc1Cl)Sc1cccc2cccnc12 |  | 4.11 µM (active)
6 | CCc1ccc(NC(=O)Cn2nnc(C(=O)NCc3ccc(OC)cc3)c2N)cc1 | 2.68% (inactive) | 
7 | CC(C)(O)C#Cc1ncc(C(F)(F)F)cc1Cl | -6.92% (inactive) | 
8 | CCCC1(C(=O)OC)NC(c2ccco2)C2C(=O)N(C)C(=O)C21 (centres undefined) | 10.1% (inactive) | 
9 | COc1ccc(CCNC(=O)CN(C)S(=O)(=O)c2ccc3nc(C)sc3c2)cc1OC | -11.5% (inactive) | 
10 | COCc1c(C(=O)OCc2c(C)noc2C)oc2ccccc12 | -2.67% (inactive) | 
11 | COCCCNC(=O)[C@H]1N2C(=O)c3ccccc3C2SC1(C)C (some centres undefined) | 0.674% (inactive) | 
12 | COc1cc(C(=O)NCCS(=O)(=O)N2CCN(c3ccccc3)CC2)cc(OC)c1OC |  | 20.6 µM (active)
13 | Cn1c(=O)n(C)c2cc(/C=N/NC(=O)c3cccc(Br)c3)ccc21 | -24.1% (inactive) | 
14 | Cc1cccc(NC(=O)CSc2nc(-c3ccco3)cc(C(F)(F)F)n2)c1C |  | 9.2 µM (active)
15 | CCN(CC)CCNC(=O)CCCCCn1c(=O)[nH]c2cc(C(=O)OC)ccc2c1=O | -16.1% (inactive) | 
16 | Cc1cccc(C)c1NC(=O)CCS(=O)(=O)c1cccc2nsnc12 | -17.9% (inactive) | 
17 | CC1(C)CC(=O)C=C(NCCCNC2CCCCC2)C1 | -0.22% (inactive) | 
18 | O=C(COC(=O)C12CC3CC(CC(O)(C3)C1)C2)NC12CC3CC(CC(C3)C1)C2 | -25.9% (inactive) | 
19 | CCc1cccc2c(=O)c(C(=O)NCCCOC)c[nH]c12 | -8.95% (inactive) | 
20 | O=C(COC(=O)Cc1ccc([N+](=O)[O-])cc1)NC1CCCCCC1 | 21.9% (inactive) | 
21 | CCOC(=O)c1nnn(-c2nonc2-n2cccc2)c1CN1CCOCC1 | -16.4% (inactive) | 
22 | COc1cc(/C=N/n2c(C)n[nH]c2=S)ccc1OCc1ccccc1 | -8.69% (inactive) | 

Row | Compound | activity change, negative = growth inhibition | Potency
23 | Cc1cnc(CNc2ncncc2-c2ccccc2Cl)cn1 | 3.24% (inactive) | 
24 | Cc1ccc(C(=O)N/C(=C/C=C/c2ccccc2)C(=O)NCc2ccco2)cc1 | -28.7% (inactive) | 
25 | COc1ccc(OCc2cccc(C(=O)N3CCCC3)c2)cc1 | -22.2% (inactive) | 
26 | O=C(Cn1cnc2ccccc2c1=O)NNC(=O)c1ccccc1F | 6.81% (inactive) | 
27 | COc1ccc(CC(=O)Nc2c3c(nn2-c2cccc(Cl)c2)CS(=O)C3)cc1 (centres undefined) | -24.1% (inactive) | 
28 | COc1ccc(C(=O)COC(=O)c2c(C)noc2C)cc1Cl | -23.2% (inactive) | 
29 | CCCCN(CCCC)CCCNC(=O)CN1C(=O)COc2ccc(S(=O)(=O)N3CCC(C)CC3)cc21 |  | 9.2 µM (active)
30 | CCn1cc(/C=C(\NC(=O)c2ccc(C)cc2)C(=O)NCCN2CCOCC2)c2ccccc21 | -5.26% (inactive) | 
31 | O=C(CN1CCN(c2ccccc2F)CC1)c1ccc2c(c1)OCO2 | -2.9% (inactive) | 
32 | CC(=O)N1c2ccc(S(=O)(=O)N3CCCC(C(=O)Nc4cccc(Cl)c4)C3)cc2CC1C (centres undefined) |  | 20.6 µM (active)
33 | Cc1ccc(-n2c(C)cc(/C=N/Nc3ccc([N+](=O)[O-])cn3)c2C)c(C)c1 |  | 23.1 µM (active)
34 | Cc1ccccc1-c1nc(C#N)c(NCc2ccco2)o1 | -18.2% (inactive) | 
35 | NC(=S)c1ccc(C(N)=S)o1 | -1.35% (inactive) | 
36 | CCOC(=O)C1CCN(c2ccc(C(=O)O)cc2[N+](=O)[O-])CC1 | 3.97% (inactive) | 
37 | Cc1cc(C)c2c(-n3cccc3)c(C(=O)NNS(=O)(=O)c3ccc(F)cc3)sc2n1 | 3.21% (inactive) | 
38 | COc1ccc(OCC(=O)N2CCOCC2)cc1 | -5.8% (inactive) | 
39 | O=C1c2ccccc2NC(c2ccccc2O)N1NS(=O)(=O)c1ccccc1 (centres undefined) | -7.78% (inactive) | 
40 | O=C1CC2(CC(c3ccc(Cl)cc3)=NO2)C(=O)N1c1ccccc1 (centres undefined) | 2.88% (inactive) | 
41 | COc1ccc(-c2noc(CN(C)S(=O)(=O)c3ccc(C)cc3)n2)cc1 |  | 18.4 µM (active)
42 | CCN(C[C@H]1N[C@@](CC)(C(=O)OC)[C@H]2C(=O)N(C)C(=O)[C@@H]12)C(=O)Nc1ccc(F)cc1 | -6.24% (inactive) | 
43 | CCCCNC(=O)c1cc(-c2ccc(Cl)c(Cl)c2)on1 | -18.6% (inactive) | 
44 | c1ccc(CC2CCN(c3nc4ccccc4n4cnnc34)CC2)cc1 | -8.6% (inactive) | 

Row | Compound | activity change, negative = growth inhibition | Potency
45 | O=C(COc1ccc2c(C(F)(F)F)cc(=O)oc2c1)Nc1ccc2c(c1)OCCO2 | -5.56% (inactive) | 
46 | COc1ccc(-c2nc3cnc(OC)nc3n(Cc3ccc(F)cc3)c2=O)cc1 | -15% (inactive) | 
47 | CCOc1ccccc1CN1CCN(C2CCC2)CC1CCO (centres undefined) | 2.32% (inactive) | 
48 | C=CCNC(=O)COC(=O)c1ccccc1C(=O)N(C)C1CCCCC1 | 9.03% (inactive) | 
49 | O=c1c(-c2ccc(Cl)cc2)[n+]([O-])c2ccccc2n1OCc1nc2ccccc2[nH]1 | -28.2% (inactive) | 
50 | O=C(CNC(=O)c1ccccc1Br)NNC(=O)c1cccs1 | 3.7% (inactive) | 
51 | CCc1cc2c(=O)n(-c3ccccc3)c(SCC(=O)O)nc2s1 | 4.2% (inactive) | 
52 | Cc1cc(NC(=O)CSc2nccn2-c2ccc([N+](=O)[O-])cc2)no1 | 2.54% (inactive) | 
53 | N/C(=N\OC(=O)c1ccc([N+](=O)[O-])cc1)c1ccccn1 | 6.67% (inactive) | 
54 | CC(=NCc1ccco1)C1=C(O)c2ccccc2C1=O | -22.6% (inactive) | 
55 | CN(C)c1ccc(/C=N\S(=O)(=O)c2ccccc2)cc1 | -3.66% (inactive) | 
56 | COc1cccc(OC)c1C(=O)Nc1ccc2c(c1)n(C)c(=O)n2C | 17.7% (inactive) | 
57 | Cc1nn(CC(=O)Nc2nc3ccccc3s2)c(C)c1[N+](=O)[O-] | -13.3% (inactive) | 
58 | c1ccc(C2c3[nH]c4ccccc4c3CCN2Cc2cccn2-c2cccnc2)nc1 (centres undefined) |  | 5.8 µM (active)
59 | CCCN(c1ccc(C)cc1)c1nc(=O)c2cccnc2s1 |  | 18.4 µM (active)
60 | CCC(C(=O)Nc1ccc2c(c1)OCCO2)c1ccccc1 (centres undefined) | -21% (inactive) | 
61 | CCOC(=O)C1=C(C)NC(SC)=NC1c1ccccc1 (centres undefined) | -25.7% (inactive) | 
62 | Nc1nc(/C(=C/CC(=O)O)C(=O)N[C@@H]2C(=O)N3C(C(=O)O)=CCS[C@H]23)cs1 | 2.06% (inactive) | 
63 | CC(=O)C(CC(=O)N1CCCC1)C(=O)Nc1ccc(Cl)cc1 (centres undefined) | -8.38% (inactive) | 
64 | C/C(CC(C)C)=N\Oc1nc(C)cc(C)n1 |  | inactive
